# Results as given in PubChem BioAssay (NCI).
# The panel holds about 79,000 compounds, 15% with a hit somewhere; the sample as a whole holds those more often. A number with no mark means an inactive call. The source made the active and inactive calls. Rule as the data show it: active = growth inhibition above about 70%; inactive = the rest. Where a SMILES comes first, the peptide text is derived from it. [ ]: non-standard residue; d: D form. The star is where a group is joined. Ac5c = NC1(C(=O)O)CCCC1; Cbz = O=C(OCc1ccccc1)*; Boc = CC(C)(C)OC(=O)*; tBu = CC(C)(C)*
# Legend:
# [1] = NCI Yeast Anticancer Drug Screen. Data for the rad50 strain (AID 155);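 also: 0% = growth of vehicle-only cultures of the same strain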; conditions: S. cerevisiae rad50 strain growth inhibition; at 50.0 µM; stronger effect = higher value
# Outline: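 Inhibition values express reduced yeast growth in compound-treated cultures relative to vehicle-treated controls.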
# [2] = NCI Yeast Anticancer Drug Screen. Data for the mec2-1 strain (AID 157); conditions: S. cerevisiae mec2-1 strain, at 50.0 µM, stronger effect = higher value
# Outline: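 Readout is yeast growth inhibition, normalised to vehicle-treated controls, in the mec2-1 strain exposed to compound.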
# [3] = NCI Yeast Anticancer Drug Screen. Data for the sgs1 mgt1 strain (AID 161);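 also: 0% = growth of cultures given vehicle only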; conditions: S. cerevisiae sgs1 mgt1 strain, at 50.0 µM, stronger effect = higher value
# Outline: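 This yeast growth screen uses a strain with defined DNA-repair lesions; compound-treated growth is compared with vehicle-treated growth.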
# [4] = NCI Yeast Anticancer Drug Screen. Data for the cln2 rad14 strain (AID 165);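 also: 0% = growth equal to vehicle treated cultures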; conditions: S. cerevisiae cln2 rad14 strain, at 50.0 µM, stronger effect = higher value
# Outline: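 Relative to vehicle controls, growth inhibition of compound-treated cln2 rad14 yeast was recorded.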
# [5] = NCI Yeast Anticancer Drug Screen. Data for the bub3 strain (AID 167); conditions: S. cerevisiae bub3 mutant strain, at 50.0 µM, stronger effect = higher value
# Outline: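 Steps: expose the mutant yeast strain to compound; grow alongside vehicle-treated cultures; measure growth; express inhibition against the vehicle cultures.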
# [6] = NCI Yeast Anticancer Drug Screen. Data for the mlh1 rad18 strain (AID 175); conditions: S. cerevisiae mlh1 rad18 strain growth inhibition; at 50.0 µM; stronger effect = higher value
# Outline: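 Test agents were incubated with a yeast strain of defined genotype (DNA damage repair defect). Inhibition of growth was derived by comparison with vehicle-exposed cultures.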
Compound,growth inhibition [1],growth inhibition [2],growth inhibition [3],growth inhibition [4],growth inhibition [5],growth inhibition [6]
CCN(CCNc1cc(OC)cc2cccnc12)CC(C)C,22.8%,9.65%,1.8%,13.8%,6.85%,17%
O=[N+]([O-])c1ccccc1C=NC12CC3CC(CC(C3)C1)C2,15%,-9.15%,9.95%,-49.2%,-15.3%,3.45%
CC(C)OC(=O)c1cccnc1,16.5%,2.2%,7.05%,-39%,-1.35%,-2.45%
O=C(OCCO)c1ccc(O)c(O)c1,14.6%,-4.65%,3.1%,-25.8%,-6.1%,7.55%
NC(=O)C(=O)n1ncc(Cl)c(Cl)c1=O,2.65%,-3%,1.05%,6.55%,8.25%,-4.1%
Cc1ccc2nc(-c3ccc(-c4nc5ccc(C)cc5o4)c(O)c3)oc2c1,-36.3%,-14.4%,-27.1%,2.95%,-17.2%,-24.8%
Cc1cc(N(CCC#N)CCC#N)ccc1/C=C\C(=O)Nc1ccccc1,19.3%,16.3%,-10.8%,10.2%,36.7%,4.55%
Cc1nc(Nc2ccccc2Cl)sc1C(=O)CC(=O)C(N)=O,37.1%,20.9%,39.4%,24.1%,2.7%,48.6%
Cc1cc(N(CCC#N)CCC#N)ccc1/C=C(\NC(=O)/C=C/c1ccccc1)NC(=O)Nc1ccc(Cl)cc1,13.5%,2.75%,-17.9%,10.8%,12.5%,29.2%
Cc1ccc(CCCC(N)=O)cc1,32.1%,-0.15%,8.85%,4.1%,-2.15%,2.55%
C(=Nc1ccccc1)Nc1ccccc1,2.85%,15.1%,16.4%,25.9%,-15.4%,-12.8%
COc1ccc(C2c3cc4c(cc3OC(C)(OC)C2C)OCO4)c(OC)c1OC (stereo unspecified),-1.5%,5.8%,-4.75%,-19%,-3.6%,22.1%
CCCCCCC(=O)/C=C/c1ccc(OC)cc1,-12.5%,-6.55%,-14%,3.6%,-11.6%,-16.1%
Nc1nc(N)c2nc(-c3ccc(O)cc3)c(-c3ccc(O)cc3)nc2n1,-15.5%,-4%,0.15%,50.6%,7.9%,-13.6%
Nc1nc(C2CCCC2)c(Br)c(=O)[nH]1,-24.2%,-3.75%,-17.4%,2.45%,2.7%,-8.75%
COc1ccc2oc(=N)c(C(=O)NCc3ccccc3)cc2c1,-4%,-0.85%,-19.1%,-6.35%,-34.1%,-24.6%
COc1ccc2c(c1)C1(C)CCC(=O)C(C)=C1CC2 (stereo unspecified),17.9%,-3.95%,22.9%,7.75%,14.8%,14.4%
CN(CCN1CCOCC1)C(c1ccccc1)c1ccccc1,83.7% (active),66.3%,87.9% (active),61.8%,52.4%,67.4%
O=C(O)CC(NC(=O)OCc1ccccc1)C(=O)OCc1ccccc1 (stereo unspecified),0.55%,17.9%,-12.3%,-16.6%,-21.1%,-20.1%
Cc1cc(N(CCC#N)CCC#N)ccc1/C=C(\N=[N+]=[N-])C(=O)NC(=O)COc1ccccc1,16.1%,-19.8%,4.7%,11.9%,-6.65%,-9.05%
N#CCc1n[nH]c(Cc2ccccc2)n1,2.35%,6.6%,3.9%,7.6%,0.8%,12.4%

Compound,growth inhibition [1],growth inhibition [2],growth inhibition [3],growth inhibition [4],growth inhibition [5],growth inhibition [6]
C=C(C(N)=O)c1ccc([N+](=O)[O-])o1,52.4%,44.7%,62.4%,30%,19.8%,90% (active)
CCC(C)CC(C)C1=NC(C)(C)CC(C)O1 (stereo unspecified),3.65%,-6.55%,0.75%,-16.6%,0.2%,8.3%
N=C1N(S(=O)(=O)c2ccccc2)[C@@H](Cc2ccccc2)[C@H](c2ccccc2)C1(c1ccccc1)c1ccccc1,-25.1%,-7.3%,6.05%,-29.6%,-3.5%,18.2%
COc1cc([N+](=O)[O-])ccc1N=Cc1cccs1,19.4%,22.8%,34%,0.25%,18.3%,27.9%
[Cu+2].[O-]C1c2c(ccc3ccccc23)-c2ccccc2C1N=Nc1ccccc1.[O-]c1c(N=Nc2ccccc2)c2ccccc2c2ccc3ccccc3c12 (stereo unspecified),-19.1%,-20.7%,-7.8%,-20.4%,-10.9%,-20.2%
CC1(C)OC2OC(COC(=O)c3ccc([N+](=O)[O-])cc3)C3OC(C)(C)OC3C2O1 (stereo unspecified),-13.6%,-8.45%,-8.85%,-28.1%,0.85%,-25.4%
COc1ccc(CC2Cc3ccccc3CC(=O)N2)cc1OC (stereo unspecified),36.5%,-54.3%,-4.4%,3.65%,25.6%,-38.1%
COC1O[C@H]2CCN(C(=O)OCc3ccccc3)[C@H]2[C@H]1OCc1ccccc1 (stereo partly specified),19.8%,-11.6%,20.2%,4.05%,28.6%,44.5%
CCCCC(=O)OCC(=O)[C@]1(O)Cc2c(O)c3c(c(O)c2[C@@H](OC2CC(NC(=O)C(F)(F)F)C(O)C(C)O2)C1)C(=O)c1c(OC)cccc1C3=O (stereo partly specified),19.5%,21.3%,29.9%,4.9%,53%,30.8%
Clc1ccc2ccc3ccc(Cl)nc3c2n1,18.5%,20.4%,26.4%,-18.5%,8.5%,9.95%
CCOC(=O)C(=O)Nc1c(N(CC)CC)n2ccccc2nc1=O,5.75%,-22.5%,-4.15%,6.2%,2.6%,13.8%
NC(CSSCC(N)Cc1ccccc1)Cc1ccccc1 (stereo unspecified),-4.25%,-9.45%,-9.2%,14.8%,-27.5%,25.9%
O=C(CCCn1cnc([N+](=O)[O-])n1)NCCn1ccnc1[N+](=O)[O-],-3.1%,-7.3%,-10.3%,-5.1%,-13.6%,-26.3%
CC(=O)Oc1ccccc1C1CCCCC1,-1.7%,-28.6%,-2.5%,17.2%,-11.9%,0.9%
Cc1nc(N)nc(C)c1N=Nc1ccccc1Br,2%,3.75%,2.35%,-42.2%,5.35%,-6.25%
Cc1ccc2nc(CC(=O)c3ccc(F)cc3)c(=O)[nH]c2c1,1.85%,18.8%,16.1%,27.8%,18.1%,34.9%
CSCCC(C(=O)O)N(C)C (stereo unspecified),-4.3%,-21.3%,-17.3%,-2.9%,-19.6%,-18%
COc1cc(C=Nc2ccc(C)c(Cl)c2)ccc1OC(=O)c1ccccc1,-22.2%,-9.05%,-8.3%,-12.8%,3.5%,-0.3%
O=C(O)C(CO)N=Cc1nc(-c2ccccc2)oc1O (stereo unspecified),0.2%,6.05%,12.4%,9.25%,-6.25%,-11.8%
COC(=O)C1(NC(=O)C(Cc2ccccc2)NC(=O)C(NC(=O)C(CCCCNC(=O)OC(C)(C)C)NC(=O)C(Cc2c[nH]c3ccccc23)NC(=O)C(Cc2ccccc2)NC(=O)OCc2ccccc2)C(C)OC(C)(C)C)CCCC1 (stereo unspecified) (Cbz-FWK(Boc)T(tBu)F[Ac5c]-OMe; configuration not given here),-11.9%,-1.85%,-26.6%,6.9%,-11.4%,-12.7%
